The experiment concerns wheat germ agglutinin (Triticum aestivum), Alexa647-labelled. Briefly: Alexa647-WGA lectin binding to printed small molecules – biochemical, small-molecule microarray, 635/667 nm fluorescence, artefact control for SMM control-protein annotation, profiling panel (AID 1140).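 Note: score merges 667 nm feature emission with signal to noise over triplicate slides.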 The note with it: WGA-A647 binding, 635 nm fluorescence, higher = more signal.
For `C=C(C(=O)CC[C@@H](OC(=O)c1ccccc1-c1ccccc1C(=O)O)c1ccc(OCCO)cc1)C(C)C`, the composite z-score worked out at 0.889.

Take `COCCOC(=O)N1C(=O)[C@@]2(c3cc(C#CCCO)ccc31)[C@H](C(=O)N1CCN(c3ncccn3)CC1)[C@H]1C(=O)O[C@H](c3ccccc3)[C@H](c3ccccc3)N1[C@@H]2c1ccc(OCCO)cc1`: the composite z-score was 1.02.

`O=C1OC[C@@H](c2ccccc2)n2cc(/C=C/c3ccccc3)cc21` registered a composite z-score of -0.328.

The compound `CCOC(=O)C[C@H]1[C@H](OC(=O)c2cc3ccccc3oc2=O)[C@@H](NC(=O)Cc2ccc(OC)cc2)c2cc(OCCCO)ccc2N1C(=O)Cc1ccc(OC)cc1` came in with a composite z-score of 0.348.

`C=CCN1C(=O)[C@@]2(O[C@@H](CCO)[C@H]([Si](C)(C)c3ccc(OC)cc3)[C@H]2C)c2cc(N3CCCCC3=O)ccc21`: the composite z-score was 0.302.

For `COc1ccc(CCNC(=O)[C@@]2(C)c3ccccc3C(=O)N(Cc3ccc(OC(F)(F)F)cc3)[C@H]2c2ccc(CO)cc2)cc1`, the composite z-score is 0.375.

Turning to `COC(=O)[C@@]1(Cc2ccccc2)[C@H]2c3cc(C(=O)N(C)C)n(CCF)c3C[C@H]2CN1C(=O)c1ccccc1`, the composite z-score stood at 0.969.

For the compound `COc1ccc(NN2C(C(O)c3ccc(F)cc3)C=CC3C(=O)N(C4CCCCC4)C(=O)C32)cc1` (centres undefined), the composite z-score came out at 1.14.

For `COC(=O)[C@@]1(Cc2ccc(F)cc2)[C@H]2c3cc(C(=O)N(C)C)n(Cc4ccsc4Br)c3C[C@H]2CN1C(=O)c1ccccc1`, the composite z-score worked out at 1.04.

Consider `COc1ccc(NN2C(C(O)c3ccccc3)C=CC3C(=O)N(C4CCCCC4)C(=O)C32)cc1` (centres undefined), for which the composite z-score was determined as 1.03.

For `C=CC[C@H](OC(=O)Nc1ccc(SC)cc1)c1ccc(O)c(F)c1`, the composite z-score was 0.541.

Consider `CO[C@H]1O[C@H](CO)[C@@H](OC(=O)CCc2ccccc2)[C@@H]2OC(=O)[C@@H](Cc3ccc4ccccc4c3)C/C=C/C[C@H](Cc3ccc4ccccc4c3)C(=O)O[C@@H]12`, for which the composite z-score was -0.228.

With `COC(=O)[C@H](Cc1ccccc1)N1CC(C)(OC)O[C@@H](Cc2ccccc2)[C@H]1/C=C/C1CC1` (some centres undefined), the composite z-score was 0.808.

`C[C@H]1C2[C@H](Cc3ccccc3)NC(=O)[C@]23C(=O)N[C@@H](Cc2ccccc2)C(=O)N2CCC[C@H]2C(=O)NC/C=C/CC/C=C/C3[C@@H]2O[C@]12C` (some centres undefined) showed a composite z-score of 0.0255.

In the case of `C=C(C(=O)CC[C@@H](OC(=O)c1ccccc1-c1ccccc1C(=O)O)c1cccc(OCCO)c1)C(C)C`, the composite z-score worked out at 0.58.

In turn, `C=C(CCCC)C(=O)CC[C@H](OC(=O)c1ccccc1-c1ccccc1C(=O)O)c1cccc(OCCO)c1` had a composite z-score of -0.373.

For the compound `C=C(CCCC)/C(=C/C[C@@H](OC(C)=O)c1cccc(OCCO)c1)c1cc(C(=O)OC)ccc1OC`, the composite z-score is 0.617.

With `CCCCCN1CC=CC23O[C@@H]4/C=C\CCCOC(=O)C4[C@H]2C(=O)N(CCO)[C@@H]3C1=O` (some centres undefined), the composite z-score worked out at 0.759.

In turn, `O=C1NC(=O)C2C1C=CC(C(O)C1CCCCC1)N2Nc1ccccn1` (centres undefined) showed a composite z-score of 0.149.

Take `COC(=O)C1(CC(C)C)C=C2C(=C(C)C(=O)C2C)CN1` (centres undefined): the composite z-score stood at 0.67.

As for `Cc1ccc(N2C(=O)c3ccccc3[C@@H](C(=O)NCCN3CCOCC3)[C@@H]2c2ccc(CO)cc2)nc1`, the composite z-score was -0.183.

`COCCOC(=O)N1C(=O)[C@@]2(c3cc(C#CCNC(N)=O)ccc31)[C@H](c1ccc(O)cc1)N1[C@H](c3ccccc3)[C@H](c3ccccc3)OC(=O)[C@H]1[C@@H]2C(=O)N1CCc2cc(OC)c(OC)cc2C1` registered a composite z-score of 0.815.

Compound `O=C(NC1CC1)[C@@H]1c2ccccc2C(=O)N(C2CCCCC2)[C@H]1c1ccc(CO)cc1` showed a composite z-score of 0.063.

In turn, `COc1ccc([Si](C)(C)[C@@H]2[C@@H](CC(=O)N(CCO)Cc3ccccc3)O[C@]3(C(=O)N(Cc4cccc(I)c4)c4ccccc43)[C@H]2C)cc1` registered a composite z-score of 0.618.

The record behind these values is PubChem BioAssay.
